Only some compounds are listed: those with a hit (about 3.7% of all), similar ones and a draw of the others.
HTT promoter inh: HTT promoter inhibition | HEK293 HTT promoter firefly luciferase reporter, 24 h | Potency, µM (doses to about 57.5 µM), for inactives: top-dose activity change, negative = inhibition, usual class: inhibitors | 0.93% of 48,000 active; further: potency means the concentration at half of the fitted maximal effect; nearly all actives have a fitted effect of over 50% in size
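HEK293 luciferase promoter-reporter cells (2,500/well) plated 24 h, then compounds added at up to 57.5 uM final for 24 h at 37 °C. Firefly luminescence by Dual-Glo, normalized to vehicle (0%) and zero RLU (-100%).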
HTT-AS promoter: activators of huntingtin-antisense promoter activity; HEK293 HTT-AS promoter firefly luciferase reporter, 24 h; response scale: percent change from vehicle, -100% = no light; Potency, µM (titrated, usually from 57.5 µM), for inactives: at the top dose activity change, positive = activation, usual class: activators; 0.24% of 48,000 active; further: potency means the concentration at half of the fitted maximal effect; nearly all actives have a fitted effect of over 55% in size
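HEK293 luciferase promoter-reporter cells (2,500/well) plated 24 h, then compounds added at up to 57.5 uM final for 24 h at 37 °C. Firefly luminescence by Dual-Glo, normalized to vehicle (0%) and zero RLU (-100%).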
GPR32 ag: GPR32 (DRV1) agonism, beta-arrestin recruitment; O75388; CHO-K1 GPR32 beta-arrestin PathHunter luminescence, 90 min; zero percent set by DMSO-only wells; activation, % at 76.9 µM; 2.5% of 48,000 active; AID 1346428;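 active means activation of at least 60% and not above a set upper limit, about 1 call in 100 departs from these limits; inconclusive means activation of 40% to 60%, or above that upper limit; inactive means activation under 40%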; further: 0% is about no effect
Target sequence (O75388 whole entry, looked up): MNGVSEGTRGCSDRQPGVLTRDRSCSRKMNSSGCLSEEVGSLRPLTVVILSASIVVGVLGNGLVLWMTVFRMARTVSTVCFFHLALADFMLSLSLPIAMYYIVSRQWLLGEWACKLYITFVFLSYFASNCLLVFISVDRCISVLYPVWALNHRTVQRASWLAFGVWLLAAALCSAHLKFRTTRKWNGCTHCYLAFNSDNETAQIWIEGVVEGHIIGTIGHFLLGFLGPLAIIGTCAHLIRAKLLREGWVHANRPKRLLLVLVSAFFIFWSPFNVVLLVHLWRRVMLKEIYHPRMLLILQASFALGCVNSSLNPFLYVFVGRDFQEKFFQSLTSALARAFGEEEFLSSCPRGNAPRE
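Step 1: seed CHO-K1 GPR32 beta-arrestin cells, 2,500/well, overnight at 37 °C. Step 2: add compounds, 90 min at 37 °C. Step 3: detection reagent, 1 h ambient, then luminescence.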
* marks the source's active call; other numbers are inactive results; ? = inconclusive; · = not tested or not shown; [ ] = dose if it differs, or a comment. Unless noted, the call rests on the fitted dose curve; in most records, active means well fitted curve in the direction sought with a large enough effect; inconclusive means small, poorly fitted or top-dose-only effect, or another doubt; inactive means no such curve, though single readings can be large; an effect the other way counts as inactive or inconclusive.

SMILES	HTT promoter inh	HTT-AS promoter	GPR32 ag
COc1ccccc1CNC(=O)Cn1c(-c2cccs2)cc2cc(F)ccc21	-21.6%	-7.9%	102.7*
O=C(Nc1ccc(Br)cc1)C1CCCN(S(=O)(=O)c2ccc(Br)s2)C1 (stereo unspecified)	-14.9%	-25.5%	81.9*
COc1ccccc1NC(=O)CSc1ncc(CO)n1Cc1ccc(F)cc1	-13.6%	-26.1%	65.3*
COc1ccc(CCNC(=O)c2ccc3[nH]c(C)c(C)c3c2)cc1OC	?	2.3%	113.4*
C[C@]12CCC(=O)C=C1[C@@H]1CC1[C@H]1[C@H]3[C@@H]4C[C@H]4[C@@]4(CCC(=O)O4)[C@@]3(C)CC[C@H]12 (stereo partly specified)	-9.4%	-13.3%	·
Cc1ccc(SCCNC(=O)CN(c2cccc(C)c2C)S(C)(=O)=O)cc1	?	-38.1%	75.8*
C#CC(C)(C)NS(=O)(=O)c1cc(-c2nnc(Nc3ccc(C)cc3)c3ccccc23)ccc1C	?	-17.4%	43.1
COc1ccccc1NC(=O)CN1C(=O)CCSc2ccccc21	-15.5%	-13.7%	-6.8
CCOc1ccc(C(=O)N2CCN(Cc3cc(=O)n4nc(-c5cccc(OC)c5)sc4n3)CC2)cc1	-12.3%	0.5%	74.3*
CCOC(=O)c1ccc(NS(=O)(=O)c2cc(Br)cc3c2N(C(C)=O)C(C)C3)cc1 (stereo unspecified)	15.8µM*	-51.9%	-3.8
Cc1nc2cnc3ccc(C#Cc4cccnc4)cc3c2n1-c1ccc(C(C)(C)C#N)cc1	?	-43.8%	·
O=C(Nc1nc2ccc(F)cc2s1)c1nc(S(=O)(=O)Cc2ccccc2F)ncc1Cl	?	-43.8%	105.3*
COc1ccc(-c2noc(CSc3nc4ccccc4[nH]3)n2)cc1OC	?	-27.9%	67.0*
Cc1ccc(NC(=O)Cn2c(=O)oc3cc(S(=O)(=O)N4CCCCC4)ccc32)c(Cl)c1	?	-46.2%	111.5*
CCCc1ccc(OCC(=O)N2CCN(C(=O)COc3ccc(CCC)cc3OC)CC2)c(OC)c1	?	-25.9%	-5.2
CCN1CCN(c2ncnc3c2cnn3-c2ccc(C)c(Cl)c2)CC1	29.0%	?	11.6
CCOc1ccc(-c2nnc(SCC(=O)Oc3ccccc3)o2)cc1	2.82µM*	-89.5%	-2.3
CCOc1ccccc1NC(=O)CSc1nc2cc(OC)c(OC)cc2c2nc(CCn3c(C)nc4ccccc43)nn12	?	-7.5%	1.5
[O-][n+]1cccc(/C(Cl)=N/OC[C@@H](O)CN2CCCCC2)c1	1.9%	-8.0%	8.0
O=S(=O)(Nc1ccc(-c2ccc(N3CCCCC3)nn2)cc1)c1ccc(OC(F)(F)F)cc1	·	·	-3.4
CC(C)(F)C[C@H](N[C@@H](c1ccc(-c2ccc(S(C)(=O)=O)cc2)cc1)C(F)(F)F)C(=O)NC1(C#N)CC1	-7.9%	-10.1%	·
CCc1nc2c(cnn2-c2ccc(Cl)cc2)c(=O)n1-c1ccc(OC)c(Cl)c1	-9.6%	-14.7%	8.4
Cc1cc(N2CCOCC2)cc2[nH]c(-c3c(NC[C@@H](O)c4cccc(Cl)c4)cc[nH]c3=O)nc12	?	-39.5%	·
Cc1ccc(-c2noc(CCCC(=O)NCc3ccco3)n2)cc1	3.55µM*	-60.7%	10.9
COc1ccc2c(c1)CC[C@@H](CN(C)CC(=O)O)[C@H]2c1ccccc1	?	-40.2%	·
SMILES	HTT promoter inh	HTT-AS promoter	GPR32 ag
CN(C)S(=O)(=O)c1ccc2c(c1)C(=Cc1cc3c([nH]1)CCCC3)C(=O)N2	?	-37.0%	·
CC(C)C[C@@H](C(=O)N[C@H](C(=O)OC1CCCC1)c1ccccc1)[C@H](O)C(=O)NO	?	-46.7%	·
CCN(C(=O)CSc1nc2ccccc2nc1Cc1ccc(F)cc1)c1cccc(C)c1	-18.4%	-22.3%	-37.7
CC(=O)c1cccc(NC(=O)C(CC(C)C)NS(=O)(=O)c2ccc3c(c2)CCN3C(C)=O)c1 (stereo unspecified)	-16.1%	2.7%	-4.9
C=Cc1ccc(Cn2c(C(=O)O)c(CNC3CCCCC3)c3ccc(C)cc32)cc1	0.9%	-7.5%	-14.3
CCn1nnc2cc(C(=O)Nc3cccc(Cl)c3)ccc21	19.2%	?	-6.7
CSc1cccc(N2C(=O)N(Cc3ccc([N+](=O)[O-])cc3)c3ccccc3S2(=O)=O)c1	-7.5%	-21.0%	-5.0
COc1ccc(-c2noc(N3CCN(c4ccc(C)cc4)C(C)C3)n2)cc1OC (stereo unspecified)	?	-30.9%	60.8*
O=C(NCCc1csc(-c2cccc(F)c2)n1)c1ccc(Br)o1	?	-21.8%	93.8*
COc1ccccc1-c1nnc(SCC(=O)c2ccc(F)cc2)n1-c1ccccc1	?	-12.5%	69.9*
CS[C@H]1SC[C@@H]2C(=O)N(C)[C@H](C(C)C)C(=O)OC[C@H](NC(=O)c3cnc4ccccc4n3)C(=O)N[C@H](C)C(=O)N(C)[C@@H]1C(=O)N(C)[C@H](C(C)C)C(=O)OC[C@H](NC(=O)c1cnc3ccccc3n1)C(=O)N[C@H](C)C(=O)N2C	?	-30.6%	·
CC1=C(c2ccc(C)c(C)c2)S(=O)(=O)N=C1N1CCC(C(=O)NCc2ccc(N(C)C)cc2)CC1	-29.6%	-13.0%	4.4
